Screens deposited in PubChem BioAssay by several laboratories.
Sampled rows, rich in hits. Any-hit rate of the full collection: about 4%.
Cl transport mod = KCC2 cotransporter modulators, thallium flux, primary screen, cell-based, HEK293 KCC2, FluoZin-2 fluorescence, MLSMR. Solute carrier family 12 member 5 (Homo sapiens), Q9H2X9. KCC2 cells, thallium flux FluoZin-2 fluorescence. B-score of Tl+ flux slope (higher = more flux/activation; lower = inhibition) at 10 µM. hit rate 2.2% among 190,000. AID 1456, 2008;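 active means thallium flux slope and its plate-corrected score both differing from the plate sample mean at a set confidence after two filtering rounds, in either direction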;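 further: slope of fluorescence scaled to starting intensity during 10 to 20 s after thallium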
Target sequence (Q9H2X9 whole entry, looked up): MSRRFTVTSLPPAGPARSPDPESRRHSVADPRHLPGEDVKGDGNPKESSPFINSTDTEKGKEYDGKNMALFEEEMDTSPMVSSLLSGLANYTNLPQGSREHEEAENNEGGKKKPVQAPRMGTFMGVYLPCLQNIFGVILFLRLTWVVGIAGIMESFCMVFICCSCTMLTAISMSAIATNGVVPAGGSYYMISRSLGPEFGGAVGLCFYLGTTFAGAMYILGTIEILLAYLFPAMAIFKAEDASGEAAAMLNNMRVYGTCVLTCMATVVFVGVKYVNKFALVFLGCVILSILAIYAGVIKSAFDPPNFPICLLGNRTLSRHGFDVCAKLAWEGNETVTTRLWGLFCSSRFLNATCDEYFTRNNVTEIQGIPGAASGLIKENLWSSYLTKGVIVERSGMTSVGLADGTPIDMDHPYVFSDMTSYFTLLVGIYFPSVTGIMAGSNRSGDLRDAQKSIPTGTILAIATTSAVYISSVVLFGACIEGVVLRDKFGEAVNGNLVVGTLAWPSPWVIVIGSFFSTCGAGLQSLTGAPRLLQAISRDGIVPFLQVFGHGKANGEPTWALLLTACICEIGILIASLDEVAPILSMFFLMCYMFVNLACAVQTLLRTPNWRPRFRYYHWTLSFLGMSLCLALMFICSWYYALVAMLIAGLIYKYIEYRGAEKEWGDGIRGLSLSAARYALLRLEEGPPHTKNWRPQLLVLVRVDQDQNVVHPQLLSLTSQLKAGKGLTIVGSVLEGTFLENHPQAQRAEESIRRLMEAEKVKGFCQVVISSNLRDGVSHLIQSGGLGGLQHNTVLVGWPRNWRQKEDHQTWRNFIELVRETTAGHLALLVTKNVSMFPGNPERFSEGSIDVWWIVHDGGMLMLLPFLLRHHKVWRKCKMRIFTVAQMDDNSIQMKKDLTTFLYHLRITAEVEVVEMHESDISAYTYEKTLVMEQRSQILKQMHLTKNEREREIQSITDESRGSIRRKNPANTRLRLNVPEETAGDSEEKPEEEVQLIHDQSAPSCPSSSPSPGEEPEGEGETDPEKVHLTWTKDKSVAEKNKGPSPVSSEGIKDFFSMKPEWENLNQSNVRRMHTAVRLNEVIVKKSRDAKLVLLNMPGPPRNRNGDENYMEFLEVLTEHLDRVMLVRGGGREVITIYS
HSV replic up = enhancers of HSV replication in host cells, fold increase, host cell viability | HSV replication augmentation in cells | maximum fold increase | hit rate 0.005% among 220,000 | AID 1956, 2009; in the data active means maximum fold increase above about 1.5; tested in PC3 cells
ROMK mod = ROMK potassium channel modulators, primary screen, cell-based, thallium flux, MLSMR library; ATP-sensitive inward rectifier potassium channel 1 (Homo sapiens), P48048; Tet-inducible ROMK, thallium flux fluorescence; actives lie on both sides; B-score at 10 µM; hit rate 2% among 130,000;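 active means signal ratio slope over the read window, or its plate-corrected B-score, at least 3 SD from the plate mean, either direction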;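 further: B-score of the F/F0 ratio slope over 7 to 12 s after thallium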
Arbovirus anti = antivirals against arbovirus infection, primary screen, cell-based, full library, 10K replicate subset; arbovirus infection cell-based antiviral screen; inhibition, % at 10 µM; hit rate 0.37% among 200,000; AID 1251, 2008; in the data active means inhibition above about 30%
Measles CPE = compounds protecting cells from measles virus cytopathic effect, primary screen, measles RdRp inhibitor project, single point, MLSMR library, absorbance; hit rate 1.5% among 140,000; protection (pct of control), % at 4 µM; AID 841, 2007; Measles virus-infected cells, CPE protection; in the data active means protection mostly above about 24%, no sharp cut-off; inactive means mostly below about 26%
The depositor's hits bear a star.

For CCN(CC(=O)NC(c1ccccc1)c1ccccc1)Cc1nc2ccccc2c(=O)[nH]1 the results were Cl transport mod -0.352, HSV replic up inactive, Arbovirus anti -11.1 and Measles CPE 20.8*.
`O=C(Nc1nnc(-c2ccco2)o1)c1ccc2ccccc2c1` gave Cl transport mod 38.5*, HSV replic up inactive, ROMK mod 0.834, Arbovirus anti -25.6 and Measles CPE 12.5.
For COC/C=C/C1=CC2=CC(=O)C(C)(OC(=O)c3cnc4ccccc4n3)C(=O)C2=CN1CCc1c[nH]c2ccccc12 (centres undefined) the results were HSV replic up inactive.
Screening COc1ccc2c(c1)c1nc3ccccc3nc1n2CCCN1C(=O)c2ccccc2C1=O returned Cl transport mod -0.255, HSV replic up inactive, Arbovirus anti -3.8 and Measles CPE 32.1.
`CCn1cc(S(=O)(=O)N2CCN(Cc3cccc(Cl)c3)CC2)cn1` gave Cl transport mod 0.261, HSV replic up inactive, ROMK mod -0.258 and Arbovirus anti 3.2.
`COC(=O)c1c(NC(=O)CN2CCN(c3ccccc3)CC2)c2c(C)cccc2n1C` gave Cl transport mod -0.335, HSV replic up inactive, ROMK mod 0.0222, Arbovirus anti 15.6 and Measles CPE 42.5*.
For COc1cccc(/C=C(/C#N)c2ccc(F)cc2)c1OCc1cccc(C(=O)O)c1 the results were Cl transport mod -1.99, HSV replic up inactive, ROMK mod 0.0988, Arbovirus anti 9.9 and Measles CPE 18.4.
CCNC(=S)Nc1nc2c(cc1C(=O)OCC)CCCC2 was read as Cl transport mod 40.6*, HSV replic up inactive, Arbovirus anti -3.3 and Measles CPE 22.7.
Screening CCCCCCOc1ccc(N2C(=O)CC(N3CCN(CCN=CC4C(=O)CC(C)(C)CC4=O)CC3)C2=O)cc1 (centres undefined) returned Cl transport mod -1.12, HSV replic up inactive, ROMK mod -1.43 and Arbovirus anti -0.5.
For Cc1ccc(C2C3CN(C(C)C)CC=C3C(C#N)=C(N)C2(C#N)C#N)cc1 (centres undefined) the results were ROMK mod -4.26*, Arbovirus anti 3.2 and Measles CPE 9.4.
`C=CCOC(=O)CCC(=O)Nc1cccc2ccccc12` gave Cl transport mod 0.75, HSV replic up inactive, Arbovirus anti 4.7 and Measles CPE 17.0.
For CCCNC(=O)C(Sc1ccccc1)c1ccccc1 (centres undefined) the results were Cl transport mod 1.07, HSV replic up inactive, Arbovirus anti -5.4 and Measles CPE 25.2.
`C#CCOCCOCCOCCNc1nc(N2CCOCC2)nc(N2CCN(C(=O)[C@H](CCC(=O)O)n3cc(C(N)[C@H](C)CC)nn3)CC2)n1` (some centres undefined) gave Cl transport mod -2.1, HSV replic up inactive and Arbovirus anti 0.2.
For O=C(Nc1ccccn1)c1cc2cc([N+](=O)[O-])ccc2s1 the results were Cl transport mod -0.374, HSV replic up inactive, ROMK mod 0.52 and Arbovirus anti 4.7.
Screening COc1cc(OC)cc(-c2nnc(SCC(=O)N3CCCc4ccccc43)o2)c1 returned HSV replic up inactive, Arbovirus anti -7.8 and Measles CPE 35.4*.
For Cc1ccc(Cn2c(O)c(N=NC(=S)Nc3ccccc3F)c3ccccc32)cc1 the results were Cl transport mod inactive, HSV replic up inactive, ROMK mod 0.0664 and Arbovirus anti -15.0.
`CCOC(=O)c1ccc[n+](CC(=O)Nc2cc(C(F)(F)F)ccc2Cl)c1` gave Cl transport mod 1.07, HSV replic up inactive, ROMK mod 0.0644 and Arbovirus anti -0.6.
For CCCc1cc(=O)[nH]c(SCC(=O)c2cc(C)n(C(C)COC)c2C)n1 (centres undefined) the results were Cl transport mod 0.431, HSV replic up inactive, ROMK mod 0.595, Arbovirus anti 5.7 and Measles CPE 45.4*.
For CCOC(=O)C(=CNc1cc(C)ccc1-n1cccc1)C(=O)OCC the results were Cl transport mod -1.47, HSV replic up inactive and ROMK mod -0.227.
O=C(C1CCC(CNS(=O)(=O)c2cccc3nsnc23)CC1)N1CCN(c2ccccn2)CC1 (centres undefined) was read as Cl transport mod -1.02, HSV replic up inactive and Arbovirus anti -1.4.
Screening CCCN(CCC)C(=O)CSc1nc2c(sc(=S)n2-c2ccc(OCC)cc2)c(=O)[nH]1 returned Cl transport mod -2.12, HSV replic up inactive, ROMK mod -1.13 and Arbovirus anti 41.7*.
Screening S=c1nc(C2CC2)[nH]c2ccccc12 returned Cl transport mod 32.3*, HSV replic up inconclusive, Arbovirus anti 10.4 and Measles CPE 9.1.
Screening CCOc1cc2[nH]c(=S)n(C(C)C)c(=O)c2cc1OCC returned Cl transport mod 9.73*, HSV replic up inactive, Arbovirus anti -9.1 and Measles CPE 15.7.
`CC(C)(C)n1nc2c(c1NC(=O)c1ccc(S(=O)(=O)N3CCCCC3)cc1)CS(=O)C2` (centres undefined) gave Cl transport mod 0.134, HSV replic up inactive, ROMK mod 0.0385, Arbovirus anti -0.6 and Measles CPE 43.8*.
CCc1n[nH]c(=S)n1/N=C/c1ccc2c(c1)OCO2 was read as Cl transport mod -0.166, HSV replic up inactive, Arbovirus anti 0.2 and Measles CPE 42.2*.
`CCCCOc1ccc(C(=O)NNC(=S)NC(=O)CC)cc1` gave Cl transport mod 35.9*, HSV replic up inactive, Arbovirus anti -15.0 and Measles CPE 12.8.
Screening O=[N+]([O-])c1cccc(N2Cc3ccccc3C2)c1 returned Cl transport mod 0.268, HSV replic up inactive, ROMK mod -0.358 and Arbovirus anti 0.1.
COc1ccc(-c2nnc(Nc3nc4c(OC)cccc4s3)o2)cc1 was read as Cl transport mod 9.51*, Arbovirus anti -26.1 and Measles CPE 19.8.
COc1ccc(OCc2n(CC(=O)OC3CC(C)CCC3C(C)C)c3ccccc3[n+]2C)cc1 (centres undefined) was read as Cl transport mod -0.957, HSV replic up inactive and ROMK mod -0.459.
C/C(=N\Nc1ccc([N+](=O)[O-])cc1)c1cc2ccccc2o1 was read as Cl transport mod 0.195, HSV replic up inconclusive, ROMK mod -0.81 and Arbovirus anti -8.9.
For Cc1cc(Cl)ccc1OCCCC(=O)OCC(=O)c1c(N)n(C)c(=O)n(C)c1=O the results were Cl transport mod -0.375 and HSV replic up inactive.
Screening CC1C/C(=C\c2cccnc2)C(=O)/C(=C/c2cccnc2)C1 (centres undefined) returned Cl transport mod -0.184, HSV replic up inactive, ROMK mod -6.13*, Arbovirus anti -30.8 and Measles CPE -0.4.
S=c1[nH]nc(Cn2cnc3ccccc32)n1-c1ccccc1Cl was read as Cl transport mod 0.658 and HSV replic up inactive.
`CCN(CC)S(=O)(=O)c1cccc(C(=O)N2CC(O)CC2C(=O)O)c1` (centres undefined) gave Cl transport mod -0.0882, HSV replic up inactive, ROMK mod 0.701, Arbovirus anti 0.8 and Measles CPE 28.2*.
For O=P(COCCCCCOCP(=O)(c1ccccc1)c1ccccc1)(c1ccccc1)c1ccccc1 the results were Cl transport mod -2.81, HSV replic up inactive, ROMK mod -0.751 and Arbovirus anti -14.0.
For CCOC(=O)c1sc(Nc2nc(OC)cc(OC)n2)nc1C the results were Cl transport mod 0.0738, HSV replic up inactive, ROMK mod -0.286 and Arbovirus anti -3.4.
